Measured values as given in PubChem BioAssay (NCI).
The panel holds about 83,000 compounds, 20% with a hit somewhere; the sample as a whole holds those more often.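 A percent growth of 40 corresponds to 60% growth inhibition; 0 means no net growth; -100 means all cells died. Active threshold: below 10.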 A number with no mark means an inactive call. Calls of active or inactive are those of the source.

Key:
Experiment in all cases: NCI-60 one-dose screen, 48 h (100 = growth as untreated, 0 = no growth, -100 = all killed)
Details in all cases: 10 µM
HCT-15 colon = system: HCT-15 colon
HT29 colon = system: HT29 colon
SNB-75 CNS = system: SNB-75 CNS
SNB-19 CNS = system: SNB-19 CNS
U251 CNS = system: U251 CNS
PC-3 prostate = system: PC-3 prostate
UACC-62 melanoma = system: UACC-62 melanoma
LOX IMVI melanoma = system: LOX IMVI melanoma
SK-MEL-28 melanoma = system: SK-MEL-28 melanoma
SK-MEL-5 melanoma = system: SK-MEL-5 melanoma

Structure (SMILES) | growth (HCT-15 colon) | growth (HT29 colon) | growth (SNB-75 CNS) | growth (SNB-19 CNS) | growth (U251 CNS) | growth (PC-3 prostate) | growth (UACC-62 melanoma) | growth (LOX IMVI melanoma) | growth (SK-MEL-28 melanoma) | growth (SK-MEL-5 melanoma)
CS(=O)(=O)c1nccc(-c2c(-c3ccc(OCCc4ccccc4)cc3)nc3sccn23)n1 | 103% | 88.1% | 89.1% | 89.4% | 95.9% | 93.9% | 88% | 92.6% | 96.3% | 
Cc1cc(C(C#N)c2ccc(Cl)cc2)c(Cl)cc1NC(=O)c1cc(I)cc(I)c1O (configuration not stated) | 28.8% | 58% | 112% | 39.3% | 40.4% | 13.8% | 11.5% |  | 63.5% | 13.1%
CCn1cc(C(=O)O)c(=O)c2cc(F)c(N3CCNCC3)cc21 | 102% | 109% | 98.2% | 101% | 101% | 102% |  | 98.7% | 115% | 99.3%
CC(=O)/C(=C/c1ccc(Br)cc1)C(=O)c1ccccc1 | 46.6% | 76.6% | 84.5% | 90.6% | 66.9% | 80.6% |  | -61.9% (active) | 100% | 
COc1ccc(Cl)cc1Nc1nc(C(F)(F)F)ccc1C(=O)N/N=C/c1cc(OC)c(OC)c(OC)c1 | 23.7% | 32% | 32.6% | 38.9% | 16.3% | 6.2% (active) | -48% (active) |  | 30.2% | 18.8%
O=C(/C=C/C=C/c1c(C2CC2)nc2ccccc2c1-c1ccc(F)cc1)c1cccs1 | 18.6% | -38.5% (active) | 43.4% | 42.3% | -19.4% (active) | 24.9% | 13.3% | -71.5% (active) | -2.12% (active) | 
CC(CN(C)C)Oc1ccccc1NC1=C(Cl)C(=O)C(Nc2ccccc2OC(C)CN(C)C)=C(Cl)C1=O (configuration not stated) | -79% (active) | -70.1% (active) | 35% | 3.85% (active) | -84.2% (active) | 3.47% (active) | -84.5% (active) | -80.6% (active) | -64.9% (active) | 
COc1ccc(N=Nc2cc(OC)c(OC)c(OC)c2)cc1 | 82% | 69.1% | 78.7% | 89% | 79.5% | 67.2% |  | 79% | 92% | 80%
CC1C(=NC(=O)c2cnccn2)C(C)C(c2ccc(Cl)cc2)NC1c1ccncc1 (configuration not stated) | 78.8% | 73% | 78.5% | 88.4% | 76.4% | 75.6% | 91.3% |  | 101% | 88.2%
NC(N)=N/N=C(\N=Nc1ccccc1)c1ccc(Cl)cc1 | 22.1% | 21.2% | 60.6% | 81.9% | 36.3% | 25.1% | -29.6% (active) | -7.27% (active) | 75.3% | 
COc1cc2cc(Oc3ccc(NC(=O)Nc4cccc(C(F)(F)F)c4)cc3)c(C)nc2cc1OC | 15.2% | 6.55% (active) | 13% | 31.4% | -85.7% (active) | 0.0827% (active) | 14.5% | 9.78% (active) | 26.7% | 
O=C(O)COc1c(Cl)cc([N+](=O)[O-])cc1Cl | 103% | 86.2% | 102% | 112% | 97.5% | 65.3% |  | 100% | 102% | 96.3%
CCCCCCCCCCCC[n+]1c(C)cc(N)c2ccccc21 | 34.7% | -8.54% (active) | 3.98% (active) | 9.29% (active) | 8.56% (active) | -6.19% (active) | -27.8% (active) | -74.4% (active) | 29.5% | 
CCN(CC)CCCC(C)Nc1c2ccc(Cl)cc2nc2ccc(OC)cc12 (configuration not stated) | 14.2% | -30.3% (active) | 16.3% | 35.4% | 11.4% | 35% |  | -48.1% (active) | -57.6% (active) | -87.5% (active)
O=C(CSc1nnc(-c2cccnc2SCc2ccccc2)o1)Nc1nc(Cl)cc(Cl)n1 | 106% | 110% | 85.7% | 106% | 106% | 94.5% | 101% | 94.9% | 113% | 
O=S(=O)(NCCCNc1nccc(-c2cn(-c3ccccc3)nc2-c2ccc(Cl)c(O)c2)n1)c1ccccc1 | 51.3% | 60.5% | 80.5% | 86.1% | 59.4% |  | 59.1% | 63.1% | 84.5% | 46.1%
CCOC(=O)c1cc(C(=O)c2cc(OC)cc(OC)c2)n2ncc3ccccc3c12 | 29.8% | 2.01% (active) | -10% (active) | 46.8% | -13.4% (active) | 31.7% | 41.7% | 9.99% (active) | 63% | 
CCCc1nc(C(C)(C)O)c(C(=O)O)n1Cc1ccc(-c2ccccc2-c2nn[nH]n2)cc1 | 101% | 93.6% | 66.9% | 102% | 103% | 95.9% | 94.5% | 94.7% | 108% | 
COc1cc(-c2nn(-c3cccc(NC(=O)CCN4CCN(c5ccccc5)CC4)c3)cc2-c2ccncc2)ccc1Cl | 20.8% | 4.96% (active) | 36.8% | 35.9% | 17.2% | 22% | 26.6% | 6.98% (active) | 28.9% | 
NS(=O)(=O)c1ccc(Br)cc1 | 94.8% | 91.8% | 93.2% | 96.9% | 102% | 75.6% |  | 98.5% | 104% | 
CC(=O)[C@H]1CC[C@]2(C)[C@@H]1CC[C@@H]1[C@@]3(C)CC(CCC#N)(CCC#N)C(=O)C(C)(C)[C@@H]3CC[C@]12C | 100% | 98.8% | 84.5% | 93.7% | 102% | 93.8% | 82.4% | 94.1% | 93.9% | 
CS(=O)(=O)c1nccc(-c2c(-c3cccc(OCc4ccc(F)cc4)c3)nc3sccn23)n1 | 59.2% | 82.9% | 95.9% | 83.2% | 96.6% | 59.3% | 60.1% | 36.6% | 62.8% | 
CCOC(=O)c1cc(C(=O)c2ccc(OC)c(OC)c2)n2ccncc12 | 89.9% | 84.6% | 104% | 98% | 105% | 80.6% | 94% | 77.7% | 115% | 
O=[N+]([O-])c1ccc(/C(=C/c2ccccc2)[n+]2ccccc2)cc1 | 104% | 106% | 98.7% | 103% | 94.3% | 99% | 100% |  | 105% | 103%
Cc1cc(SC#N)cc(C(C)(C)C)c1O | 103% | 91.4% | 92.4% | 113% | 91.4% | 66.8% |  | 100% | 105% | 101%
COc1cc(-c2nn(-c3cccc(NC(=O)CCNc4ccc(N5CCOCC5)cc4)c3)cc2-c2ccncc2)ccc1Cl | 14.2% | 11.8% | 40.1% | 32.9% | 24% | 8.06% (active) | 13.9% | 6.71% (active) | 31.6% | 
CC(=O)Nc1ccc(CC[C@H]2CCC/C=C/[C@@H]3C[C@H](O)C[C@H]3[C@H](O)/C=C/C(=O)O2)cc1 | 9.69% (active) | -26.2% (active) | 30.3% | 25.9% | 15.2% | 18.9% | 18.7% | -64.9% (active) | 6.75% (active) | 
OC(CCN1CCCC1)(c1ccccc1)C1CCCCC1 (configuration not stated) | 92.4% | 101% | 84% | 107% | 105% | 98.6% |  |  | 105% | 89.8%
COc1ccc2nc(-c3ccc(Cl)cc3)cc(-c3nnc(SC/C(=N\O)c4ccccc4)n3-c3ccccc3)c2c1 | 84.4% | 71.8% | 102% | 104% | 85.8% | 54.1% | 89.4% | 76.1% | 94.3% | 
c1ccc2c(c1)Cc1ccccc1N2CCN1CCCCC1 | 94.2% | 74.4% | 94.7% | 90.6% | 90.1% | 82.7% |  | 87.8% | 110% | 95.5%
